In the library only some 0.78% were active in any assay of this set; here they are far more common.
PI4K2A inh – inhibitors of human PI4K2A; Q9BTU6; purified PI4K2A, ADP-Glo luminescence, 1 h; stronger effect = lower value; activity change, negative = inhibition, % at 76.9 µM; 420,000 compounds, 0.13% hits; in the data active = activity change below about -50%; inconclusive = mostly about -30% to -49%;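 also: -100% = wells without enzyme as full effect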
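In this quantitative HTS, ADP production by PI4K2A was quantified luminescently after 1 h at ambient temperature; 100 microM adenosine served as plate-quality control.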
PINK1 modulator – changes PINK1 expression. AID 624263. 410,000 compounds, 0.2% hits. PINK1 immunofluorescence, high-content cytometry, 24 h. Potency, µM (doses to about 76.6 µM), without a hit: at the highest dose activation (PINK1 increase), usual class: activators; active = well fitted activation curve with a large enough effect; inconclusive = small, poorly fitted or top-dose-only effect; cell line not stated here; also: potency is read from the fitted curve at half-maximal effect; % of control where 0% means no effect; nearly all actives have a fitted effect of over 65% in size
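A stable cell line was treated with compounds at 5 concentrations for 24 hours, with CCCP as control. PINK1 levels and mitochondrial localization were measured by immunofluorescence with mitochondrial, cell and nuclear markers after fixation, read by laser-scanning cytometry.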
GLS inhibitor – inhibitors of human glutaminase (GLS); GLS enzymatic activity, qHTS titration; Potency, µM (doses to about 45.5 µM), for the others: at the highest dose activity change, negative = inhibition, actives largely listed as inhibitors; 410,000 compounds, 0.21% hits; AID 624170; also: potency is read from the fitted curve at half-maximal effect; % is scaled to controls: 0 for no effect and ±100 for the full control effect
Target sequence (O94925 whole entry, looked up): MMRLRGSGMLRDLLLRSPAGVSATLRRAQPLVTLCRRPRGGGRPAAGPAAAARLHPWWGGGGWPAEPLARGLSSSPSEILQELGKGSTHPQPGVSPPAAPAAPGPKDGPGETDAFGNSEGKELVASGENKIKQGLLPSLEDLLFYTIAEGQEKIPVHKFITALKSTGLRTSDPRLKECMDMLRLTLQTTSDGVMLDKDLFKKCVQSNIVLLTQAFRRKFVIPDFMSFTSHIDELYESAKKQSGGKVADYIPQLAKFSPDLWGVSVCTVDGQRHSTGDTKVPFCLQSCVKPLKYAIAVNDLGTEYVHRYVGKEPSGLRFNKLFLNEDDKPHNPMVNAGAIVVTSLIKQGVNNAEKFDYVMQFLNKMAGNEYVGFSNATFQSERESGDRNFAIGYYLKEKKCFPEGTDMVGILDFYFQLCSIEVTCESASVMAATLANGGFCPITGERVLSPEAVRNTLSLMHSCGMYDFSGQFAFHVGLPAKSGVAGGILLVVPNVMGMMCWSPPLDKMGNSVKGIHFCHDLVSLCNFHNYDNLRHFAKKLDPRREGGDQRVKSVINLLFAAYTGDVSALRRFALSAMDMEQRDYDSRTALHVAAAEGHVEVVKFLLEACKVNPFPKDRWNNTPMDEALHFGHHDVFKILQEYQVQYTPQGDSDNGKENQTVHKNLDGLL
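Compounds were pin-transferred onto hKGA, after which L-glutamine (1 mM solution) and a detection mix of glutamate oxidase, HRP and Amplex Red were added. Initial and 30 min RT fluorescence reads were collected.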
CCT chaperon mod – changes cytosolic chaperonin activity; purified chaperonin ATPase assay, HTRF ADP detection, 30 min; activity change, % (concentration not given with the values), hits read low; 360,000 compounds, 0.3% hits; AID 651819; in the data active = activity change below about -30%; also: % is scaled to controls: 0 for no effect and ±100 for the full control effect
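ATPase activity: ADP formed was measured by HTRF Transcreener (665/615 nm ratio) after 30 min at 37 deg C with 10 uM ATP. Compounds screened at one 76 uM concentration against 40 or 20 nM TRiC in Tris pH 7.4/KCl/MgCl2/DTT buffer.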
PGK inhibitor – inhibitors of T. brucei phosphoglycerate kinase; AID 602233; Potency, µM (titrated, usually from 57.5 µM), for the others: at the highest dose activity change, negative = inhibition, actives largely listed as inhibitors; 380,000 compounds, 0.043% hits; PGK/GAPDH coupled, Kinase-Glo luminescence, 60 min; also: potency is read from the fitted curve at half-maximal effect; % is scaled to controls: 0 for no effect and ±100 for the full control effect; nearly all actives have a fitted effect of over 60% in size
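Luminescent ATP detection (Kinase-Glo Plus) follows a 60-minute room-temperature incubation, with wells lacking PGK as controls. Buffer: 100 mM TEA (pH 7.6), 5 mM MgCl2, 0.01% Tween-20. Coupling enzyme GAPDH (100 nM final) supplies unstable 1,3-BPG in-well.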
Active calls of the source: *; i = inactive; ? = inconclusive; nt = no result shown; ! = not confirmed by another sample; [ ] = remark or other dose. Unless noted, calls follow the shape of the dose curve; as a rule, active = well fitted curve in the direction sought with a large enough effect; inconclusive = small, poorly fitted or top-dose-only effect, or another doubt; inactive = no such curve, though single readings can be large; an effect the other way counts as inactive or inconclusive.

SMILES | PI4K2A inh | PINK1 modulator | GLS inhibitor | CCT chaperon mod | PGK inhibitor
Cc1cc(S(=O)(=O)N2CCCC(N(C)CCc3ccccn3)C2)c(C)cc1Cl (centres undefined) | -4.7 | 16.4% | 14.7% | -75.1* | i
COc1cc(NC(=O)c2csc(-c3ccncc3)n2)cc(C(=O)Nc2cccc(C(F)(F)F)c2)c1 | 2.0 | 0.9% | 0.7% | -34.8*! | -7.3%
N/C(=N\OC(=O)c1ccc2ccccc2c1)c1ccccn1 | -58.0* | -2.8% | -9.1% | 1.1 | ?
O=C(c1ccccc1-n1cccn1)N1CCOc2c(cc(-c3ncc(C(F)(F)F)cc3Cl)cc2OCC2CCCO2)C1 (centres undefined) | nt | -0.7% | nt | nt | nt
Oc1cc(-c2cccs2)cc2c1OCCN(Cc1cn[nH]c1-c1ccc(Cl)cc1)C2 | nt | 0.1% | nt | nt | nt
Cc1ccc(NC(=O)CC(C)S(=O)(=O)c2ccc3c(c2)NC(=O)CO3)c(C)c1 (centres undefined) | -3.7 | 2.6% | 3.5% | nt | -8.0%
COCC1CCCN(Cc2ccc3c(c2)CN(C(=O)c2cc(-c4ccccc4)n[nH]2)CCO3)C1 (centres undefined) | nt | 5.3% | nt | nt | nt
COc1ccc(/C=C2\CCn3c2nc2cc(C(=O)O)ccc2c3=O)cc1OC | -2.8 | 9.1% | ? | -3.0 | -7.3%
CC(C)CC(NC(=O)CC12CC3CC(CC(C3)C1)C2)C(=O)NC1=NCCS1 (centres undefined) | -5.4 | 1.6% | -6.4% | -98.2* | 5.5%
COc1ccc(N2C(=NC(=O)C3CCCCC3)SC3CS(=O)(=O)CC32)cc1OC (centres undefined) | 1.6 | 0.3% | 23.1% | -1.6 | 0.3%
COc1ccc(/C=C2\SC(=S)N(CCCCCC(=O)Nc3cc(C)on3)C2=O)cc1OC | 5.6 | 14.1µM* | 6.5% | -1.8 | -3.3%
COc1cc(C(=O)O)c2c(c1C)OC(=O)c1c(C)cc(O)c(C=O)c1O2 | -5.0 | 2.1% | 5.62µM* | -0.5 | 0.9%
Cn1c(CNc2ccccc2)cc(=O)n(C)c1=O | -69.3* | 1.1%[38.3 µM] | 23.1% | 0.5 | 2.0%
O=C(Cn1sc2ccccc2c1=O)Nc1ccc(F)cc1 | -12.9 | -1.4% | ? | -1.8 | -2.4%
CCOC(=O)C(=Cc1ccc(N(C)C)cc1)C(=O)c1ccccc1 | 0.9 | 2.6% | 34.0% | -1.6 | nt
COc1cc(NC(=O)c2noc3c2CCC3)c(OC)cc1Cl | 9.3 | 11.2µM* | ? | -1.8 | ?
CN(C(=O)NC1CCCCC1)[C@H]1C[C@H]2c3[nH]c4ccccc4c3CCN2C(=O)[C@H]1CO | -2.4 | 0.5% | 12.1% | -56.7* | -7.5%
COc1ccccc1C(=O)NNc1ncc(C)s1 | -0.5 | 0.0% | 6.31µM* | 2.3 | 8.2%
Cc1cc(C)n(Cc2cccc(C(=O)NCC3Cc4cccc(-c5ncccn5)c4O3)c2)n1 (centres undefined) | nt | -0.6% | nt | nt | nt
Cc1cc(C)c(NC(=O)CCCC(=O)O)c(Cl)c1 | 1.5 | -1.1% | -3.6% | -50.1* | -11.1%
CN1N=C(C(=O)N2CCOc3ccc(CN4CCCC(C(=O)c5cccnc5)C4)cc3C2)CCC1=O (centres undefined) | nt | -0.8% | nt | nt | nt
O=C(c1ccccc1)N1CCCc2ccccc21 | 4.2 | -0.1% | -2.2% | 1.1 | -5.9%
COc1cc(CC(=O)O)c(C(C)=O)cc1OC | 3.8 | -0.6% | 5.7% | -3.6 | -3.1%
N#C/C(=C(/O)c1ccc(F)cc1)c1nc2ccccc2s1 | -0.6 | 15.8µM* | -12.3% | -0.6 | 5.9%
Cc1oc(-c2ccc3c(c2)OCCO3)cc1C(=O)NCC(=O)O | -4.0 | -1.3% | 7.1% | 0.1 | -1.7%
SMILES | PI4K2A inh | PINK1 modulator | GLS inhibitor | CCT chaperon mod | PGK inhibitor
Cn1c(NC(=O)c2cccc(Cn3cc(Cl)cn3)c2)nc2ccccc21 | 1.1 | 11.2µM* | 1.3% | -2.5 | -1.5%
O=C(c1cccc([N+](=O)[O-])c1)N1CCN(Cc2ccc3c(c2)OCO3)CC1 | -69.3* | -0.5% | 6.3% | -5.1 | 1.7%
COc1ccc(-c2cc(C)cc3c2OC(CNC(=O)/C=C/c2ccncc2)C3)nn1 (centres undefined) | nt | 1.0% | nt | nt | nt
CN1Cc2cc(C(=O)N3CCC(C4CCNCC4)CC3)ccc2N[C@@H](CC(=O)O)C1=O | -11.8 | nt | nt | nt | nt
Cc1ccc(/C=C2/NC(=O)N(Cc3ccccc3)C2=O)s1 | -0.9 | 14.1µM* | -1.5% | -3.4 | -5.4%
O=C([C@@H]1C[C@@H](Sc2nc3ccccc3[nH]2)CN1Cc1ccc(Cl)cc1)N1CCN(c2ccccc2F)CC1 | nt | 0.7% | nt | nt | nt
COc1ccccc1/C=C/C=N/NC(=O)Cc1cccn1C | -7.2 | 1.6% | 1.3% | 0.8 | i
CC(=O)Nc1nc(=S)ss1 | 2.9 | -1.7% | -0.8% | -0.4 | -1.9%
Cc1cc(N2CCC(C)CC2)nc(-c2ccccc2O)n1 | 2.2 | 3.4% | 9.9% | 0.9 | 5.2%
Oc1ccc(Nc2nc(-c3ccccc3)nc3ccccc23)cc1 | -3.0 | -0.2% | 7.94µM* | -0.6 | 4.7%
Cc1cc(C)c(NC(=O)CN)c(C)c1 | 15.8 | 0.1% | 0.891µM* | -4.1 | -4.4%
COc1cc(=O)n2c(c1C(=O)NCc1nonc1C)CCN(Cc1c[nH]c3ccccc13)CC2 | nt | 0.6% | nt | nt | nt
O=[N+]([O-])c1ccc(/C=N/N2CCN(Cc3ccccc3)CC2)cc1 | -1.7 | -0.9% | 1.0% | -105.1* | -5.6%
COC1=C(Br)C(=O)c2ncccc2C1=O | -55.1* | -0.7% | ? | -1.4 | ?
Cc1ccc(NC(=O)OCCNC(=O)OC(C)C)cc1 | 3.4 | 3.3% | -10.7% | -0.8 | 0.9%
Nc1ccc([N+](=O)[O-])c(C(F)(F)F)c1 | 1.2 | nt | nt | nt | nt
CCCOc1ccc(C2C(C(=O)c3cc4ccccc4o3)=C(O)C(=O)N2c2cc(C)on2)cc1OC (centres undefined) | -3.4 | 0.3% | 6.3% | 0.1 | -4.3%
Cc1cc(SCC(=O)c2ccc(O)c(O)c2)nc2ccccc12 | -1.4 | 8.5% | ? | -0.8 | -17.5%
c1ccc(NCc2cccnc2)cc1 | 17.4 | 0.0% | 28.3% | -120.8* | i
O=C1CCCN1CCCNC(=S)Nc1ccc(Nc2ccccc2)cc1 | 3.8 | -0.4% | 17.8µM* | -1.1 | 5.2%
CC(C)(C)c1nc2cc(Cl)c([N+](=O)[O-])cc2o1 | 1.5 | 14.1µM* | ? | -4.6 | i
O=C(NC(=O)N1CCN(c2ccc([N+](=O)[O-])cn2)CC1)c1ccccc1F | 10.3 | 2.9% | -1.7% | 0.5 | -2.6%
COc1ccc(-n2c(CNC(=O)c3ccc(OC)cc3OC)nnc2SC)cc1 | nt | -1.1% | nt | nt | nt
COC(=O)c1ccc(NC(=O)CSC2=Nc3ccccc3C3CC=NN23)cc1 (centres undefined) | 0.2 | 6.6% | 14.1µM* | -1.8 | -0.5%
Cc1c(C(=O)NCCCc2ccncc2)cnn1-c1ncc2c(n1)-c1ccccc1CC2 | nt | -0.2% | nt | nt | nt
CN1N=C(C(N)=O)CCC1=O | 3.2 | nt | nt | nt | nt
CCc1cc(C(=O)NCCN2Cc3ccccc3OC(c3ccsc3)C2)n(C)n1 (centres undefined) | nt | 1.1% | nt | nt | nt

Source: PubChem
